Experimental findings from PubChem BioAssay AID485395 (ICCB-Longwood Screening Facility, Harvard Medical School, 2010) are described below.

In all, about 120,000 compounds went through this assay and about 55 (0.05%) were called active. Cut-off read from the data, not from the text of the source: active = inhibition above about 25% (passing the limit was not always enough); inactive = the rest. For the sample, actives were picked, then their nearest neighbours and some compounds at random.

By inhibition is commonly meant the drop in the measured response relative to a control, in per cent.

This experiment has as its system replicative DNA helicase (DnaC/DnaB), Staphylococcus aureus. The experiment in a line: inhibitors of S. aureus replicative helicase, primary screen, biochemical, fluorescence unwinding readout (AID 485395).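 Note: 0% = mean of negative control wells and 100% = mean of positive control wells.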 The conditions noted are these: purified S. aureus helicase, fluorescence unwinding assay; stronger effect = higher value; concentration not given here.
Take `CCCNc1cc(C)nc2nc(-c3ccc(OC)cc3)nn12`: the inhibition was 12% (inactive).

Turning to `Cc1cc(C)c2nc3nc(C)cc(C)c3c(N)c2c1`, the inhibition was 77% (active). As to `Cn1c(-c2ccco2)nn(C2CC(=O)C3OCC2O3)c1=S` (stereo not drawn), the inhibition is -1% (inactive).

Consider `CCSc1nnc(SCC(=O)c2ccc(OC)cc2OC)s1`, for which the inhibition is -4% (inactive).

Consider `C=C(C)CNC(=S)NN`, for which the inhibition is -24% (inactive). Consider `CCN(C(=O)Cc1noc2ccccc12)c1cc(OC)ccc1OC`, for which the inhibition was 9% (inactive). Take `O=C1NC(c2ccccn2)Nc2sc3c(c21)CCCC3` (stereo not drawn): the inhibition is 9% (inactive). With `Cc1cc(NC(=O)COC(=O)C2=COCCO2)n(-c2ccccc2)n1`, the inhibition is 4% (inactive). `O=C(COC(=O)C12CC3CC(CC(Br)(C3)C1)C2)NC1CC1`: the inhibition is 8% (inactive). Next, `CN1CCN(C(=O)c2ccc(-c3ccc(Br)cc3)o2)CC1`: -25% (inactive). Then `CC1Nc2ccc(C(=O)N3CCC4(CC3)OCCO4)cc2NC1=O` (stereo not drawn), with 34% (inactive); and `Cc1[nH]n(-c2ccccc2)c(=O)c1CCC#N`, with -6% (inactive). Then `CCCc1nnc(SCC(=O)N2CCCC2)n1CCOC`, with 3% (inactive); and `CC(C)N(C(=O)CSc1nnc2sc3ccccc3n12)C(C)C`, with 7% (inactive); and `CN1C2=C(C(=O)CCC2)C(c2ccc(O)c(Cl)c2)C2=C1CCCC2=O`, with 10% (inactive). Take `CCc1ccc(C(=O)C(C)Sc2nnc(-c3ccccc3)o2)cc1` (stereo not drawn): the inhibition is -5% (inactive). Then `Cc1occc1-c1nnc(SCc2ccc(C(C)(C)C)cc2)n1N`, with -3% (inactive).

For the compound `CN1C/C(=C/c2ccc3c(c2)OCCO3)C(=O)/C(=C/c2ccc3c(c2)OCCO3)C1`, the inhibition is 8% (inactive). Next, `c1ccc(CCNCc2cn[nH]c2-c2cccs2)cc1`: -16% (inactive).

Regarding `CCOC(=O)c1sc2nc(CN3CCCCC3)nc(NC3CC3)c2c1C`, the inhibition was 16% (inactive). As for `COc1ccc(NC(=O)c2ccoc2COc2ccc(C)cc2)cc1`, the inhibition was 0% (inactive). Next, `Cc1cc(C)c2nc(-c3ccco3)cc(C(=O)O)c2c1`: 5% (inactive); `c1csc(-c2csc(Cc3nc(-c4cccs4)cs3)n2)c1`: 36% (inactive). Next, `CC1CCCCN1S(=O)(=O)c1ccc(I)cc1` (stereo not drawn): 17% (inactive). Regarding `CCN(CC)c1nc(-c2ccccc2O)nc2ccccc12`, the inhibition was -3% (inactive). Regarding `COc1ccc(C(CC(=O)O)NS(=O)(=O)c2ccccc2F)cc1OC` (stereo not drawn), the inhibition was -3% (inactive). With `COc1cccc(N=Nc2c(O)[nH]c(=O)[nH]c2=O)c1`, the inhibition was 7% (inactive).

As for `CCN(CC)C(=O)c1ccc(CS(=O)c2cccc(Cl)c2)o1` (stereo not drawn), the inhibition was 24% (inactive). As for `CC1=C(C(=O)NCCC(C)C)C2(CCC(C)CC2)OC1=O` (stereo not drawn), the inhibition was 1% (inactive). Consider `N#CCCn1cc(/C=c2\sc3nc4ccccc4n3c2=O)c(-c2ccc(F)cc2)n1`, for which the inhibition is 4% (inactive).

As to `NNC(=O)CCCc1nc2ccccc2s1`, the inhibition is 4% (inactive). In the case of `CCOC(=O)c1c2c(n(-c3ccccc3)c1N)OC(=N)C(C#N)C2c1ccc(Br)cc1` (stereo not drawn), the inhibition was -19% (inactive). For `Nc1c(NCC(c2ccco2)N2CCCCC2)c(=O)[nH]c(=O)n1Cc1ccccc1` (stereo not drawn), the inhibition was 9% (inactive).

Take `CCc1cccc2c(C3=Nn4cnnc4SC3c3ccccc3)c[nH]c12` (stereo not drawn): the inhibition was 16% (inactive). `CC(=O)Nc1ccc(NC2SC(=O)NC2=O)cc1` (stereo not drawn): the inhibition was 7% (inactive).

As for `Cc1ccc(OCCn2cc(/C=C3/C(=O)Nc4cc(Cl)ccc43)c3ccccc32)cc1C`, the inhibition was -483% (inactive).

Turning to `COc1ccc(Cc2nn3c(C(C)(C)C)nnc3s2)cc1OC`, the inhibition was -4% (inactive). As for `COc1ccc(S(=O)(=O)NCCn2ccc3ccccc32)cc1`, the inhibition was -14% (inactive). Then `CC1(C)CC(NS(C)(=O)=O)CC(C)(C)N1O`, with 20% (inactive); and `NC(=O)CN1CCN(Cc2cccc3ccccc23)CC1`, with 3% (inactive). Next, `O=S1(=O)CC=C(S(=O)(=O)c2ccccc2)C1`: 2% (inactive).

Turning to `COc1cccc(C2NC(=O)NC(C)=C2C(=O)c2ccccc2)c1` (stereo not drawn), the inhibition is -13% (inactive).

As for `Cc1ccc(C)c(OC(=O)NC(C)(C(F)(F)F)C(F)(F)F)c1C`, the inhibition is 1% (inactive). On to `CCc1n[nH]c(=S)n1/N=C1\C(=O)N(CC(C)C)c2ccccc21`, for which the inhibition is 1% (inactive). On to `CCNC(=O)C1CCN(c2ncnc3c2nc2n3CCCCC2)CC1`, for which the inhibition was -22% (inactive). Next, `Nc1c(C(=O)Nc2ccccc2C(F)(F)F)sc2[nH]c(=O)c(C(=O)O)cc12`: 15% (inactive); `CCOc1ccc(-n2c(CSc3nc(C)cc(C)n3)nnc2SC)cc1`: 27% (inactive); `CCOC(=O)c1cnc2c(C)cc(C)cc2c1NCCN(C)C`: 13% (inactive). Regarding `NNC(=O)CNC(=O)c1cccc2ccccc12`, the inhibition is 17% (inactive). Turning to `COCCN(Cc1nc2ccccc2c(=O)[nH]1)C(=O)C1=NN(c2cccc(C)c2)C(=O)CC1`, the inhibition is 4% (inactive). Then `[O-][n+]1ccccc1SC1=COCCC1`, with 8% (inactive); and `COCCN1Cc2cccc(C(=O)NCc3ccco3)c2C1=O`, with -9% (inactive); and `CCOC(=O)COc1ccc2cc(-c3nc4ccccc4s3)c(=O)oc2c1`, with -176% (inactive). Next, `NC(=O)CCc1nc(-c2ccccc2)no1`: -4% (inactive). Turning to `CCCSc1nnc(Nc2ccccc2OC)s1`, the inhibition is -21% (inactive). Next, `COc1ccc(C(=O)CSC2=C(C#N)C(C)(C)C(C#N)=C(N)N2)cc1`: -9% (inactive); `Cc1cc(C)cc(NC(=O)N2CCC3(CC2)OCCO3)c1`: 24% (inactive); `COc1ccc(/C=C2\Oc3cc(OC(=O)c4ccc(F)cc4)ccc3C2=O)cc1`: 5% (inactive).

`COCC(C)n1c(C)cc(C2=NNC(=Nc3ccc(F)cc3F)SC2)c1C` (stereo not drawn): the inhibition was 16% (inactive). As to `CC1(C)C=C(C(=O)N2CCCCC2)C(C)(C)N1`, the inhibition was 5% (inactive). Then `O=S1(=O)CCC(N=Cc2cn(-c3ccccc3)nc2-c2ccccc2)C1` (stereo not drawn), with 10% (inactive). For the compound `Cc1cn2ccccc2c1P(=Nc1ccccc1)(N1CCOCC1)N1CCOCC1`, the inhibition is 7% (inactive).

For the compound `NC(=O)C12CC3CC(CC(Cl)(C3)C1)C2`, the inhibition was -9% (inactive). Next, `CCCn1c(NC(=O)CCCc2nc3ccccc3c(=O)[nH]2)nc2ccccc21`: 6% (inactive).

Turning to `Cc1ccc(-c2cc(C(=O)N3CCCCC3C)[nH]n2)cc1C` (stereo not drawn), the inhibition was -28% (inactive). In the case of `COC(=O)N/N=C(\C)c1ccc2c(c1)Nc1ccccc1S2`, the inhibition is 8% (inactive). As for `COc1cc(OC)c(OC)cc1CN1CCN(c2ccccc2F)CC1`, the inhibition is 10% (inactive). Regarding `O=C(COC(=O)c1ccc(N2CCCC2=O)cc1)c1ccc(OC(F)F)cc1`, the inhibition was -5% (inactive).

Consider `CC(=O)Nc1ncc(Cc2ccc(C)cc2)s1`, for which the inhibition is 7% (inactive). Next, `NC(=O)Cn1c(=O)n(Cc2ccco2)c(=O)c2ccccc21`: 16% (inactive). As for `Cc1noc(C)c1COC(=O)c1cccc(S(=O)(=O)N(C)C2CCCCC2)c1`, the inhibition is -11% (inactive). Turning to `Cc1nn(Cc2ccc(Cl)cc2)c(C)c1NC(=O)COCc1cc(-c2cccs2)on1`, the inhibition was -15% (inactive). Next, `Cc1ccc(C)c(C(C)NC(=O)Cc2c(C)noc2C)c1` (stereo not drawn): -13% (inactive). On to `COC(=O)c1sc(NC(=O)Cn2cnc3sccc3c2=O)c(C(=O)OC)c1C`, for which the inhibition was -7% (inactive). As for `CCCCSc1nc2ccccc2[nH]1`, the inhibition was -5% (inactive). As to `CCOC(=O)c1c(Cc2cccc(C)c2)c[nH]c1-c1ccccc1`, the inhibition is 9% (inactive). Next, `CC(C)(C)NC(=O)C(C)(C)Oc1ccc(Cl)cc1`: -13% (inactive). On to `Cc1cc(CNCc2nnc3ccccn23)c(C)n1-c1ccnn1C(C)C`, for which the inhibition was 7% (inactive). Next, `Cc1ccccc1NC(=O)CSc1nc2ccc(N)cc2s1`: -1% (inactive); `CN(C)c1ccc(NC(=O)CSc2nnc(C3CC3)n2N)cc1`: -15% (inactive). Then `O=C(Nc1cccc(C(F)(F)F)c1)/C(=C\c1cccnc1)NC(=O)c1cccs1`, with -22% (inactive); and `CC(=O)N1CCc2c(sc3c2c(=O)n(Cc2ccccc2)c(=O)n3Cc2cccc(C)c2)C1`, with -4% (inactive); and `O=C(N/N=C/c1ccc(F)cc1)c1n[nH]c2c1CCC2`, with 15% (inactive). Next, `NC(=O)C1CCN(C(=O)COc2ccc(Cl)cc2Cl)CC1`: 0% (inactive); `Cc1cnc(C(=O)Nc2ccc(S(=O)(=O)NC(C)C)cc2)cn1`: -1% (inactive); `COc1ccc(C)cc1NC(=O)CSC1CCCC1`: -1% (inactive). Consider `Cc1nc(-c2cccs2)sc1C(=O)Nc1ccccc1`, for which the inhibition was -5% (inactive).

In the case of `CCOc1ccc(CCNC(=O)Nc2ccc(C)c(C)c2)cc1OCC`, the inhibition was -3% (inactive). Consider `CC(C)NC(=O)CCc1c[nH]c2ccccc12`, for which the inhibition was 13% (inactive). Turning to `CCCN(CC1CC1)C(=O)CSc1nc(N)cc(N)n1`, the inhibition was 27% (inactive). Next, `CC1(C)CCCC2=C1CC1C(=O)N(CCC[N+](C)(C)C)C(=O)C1C2` (stereo not drawn): 6% (inactive); `CC(C)CCNS(=O)(=O)c1ccc2[nH]c3c(c2c1)CCCC3`: -2% (inactive). Consider `Nc1nnnn1/N=C/c1cccc(Br)c1`, for which the inhibition was 4% (inactive). `COc1ccc(C(=O)n2c(SC)nc3ccccc32)cc1OC`: the inhibition is -17% (inactive). Next, `COC(=O)c1ccc2c(c1)C(=O)/C(=C\c1ccccc1O)O2`: 4% (inactive); `CC1CC(C)CN(C(=O)c2ccc3c(c2)N(C)C(=O)/C(=C/c2cccc(Cl)c2)S3)C1` (stereo not drawn): -10% (inactive). Then `O=C1CCCc2c1cnn2-c1ccccc1`, with -10% (inactive). Then `Cc1c(/C=C(\C#N)C(=O)O)cc(C#N)n1C`, with -11% (inactive).
